These results are taken from PubChem BioAssay (NCATS).

Results filed as inconclusive are left out. A number with no mark means an inactive call. Active and inactive are the calls of the source. The call rests on the fitted dose curve; in most records, active means well fitted curve in the direction sought with a large enough effect; inconclusive means small, poorly fitted or top-dose-only effect, or another doubt; inactive means no such curve, though single readings can be large; an effect the other way counts as inactive or inconclusive.
Potency means the concentration at half of the fitted maximal effect.

Chain of Protein phosphatase 1D (Homo sapiens) (O15297 whole entry, looked up): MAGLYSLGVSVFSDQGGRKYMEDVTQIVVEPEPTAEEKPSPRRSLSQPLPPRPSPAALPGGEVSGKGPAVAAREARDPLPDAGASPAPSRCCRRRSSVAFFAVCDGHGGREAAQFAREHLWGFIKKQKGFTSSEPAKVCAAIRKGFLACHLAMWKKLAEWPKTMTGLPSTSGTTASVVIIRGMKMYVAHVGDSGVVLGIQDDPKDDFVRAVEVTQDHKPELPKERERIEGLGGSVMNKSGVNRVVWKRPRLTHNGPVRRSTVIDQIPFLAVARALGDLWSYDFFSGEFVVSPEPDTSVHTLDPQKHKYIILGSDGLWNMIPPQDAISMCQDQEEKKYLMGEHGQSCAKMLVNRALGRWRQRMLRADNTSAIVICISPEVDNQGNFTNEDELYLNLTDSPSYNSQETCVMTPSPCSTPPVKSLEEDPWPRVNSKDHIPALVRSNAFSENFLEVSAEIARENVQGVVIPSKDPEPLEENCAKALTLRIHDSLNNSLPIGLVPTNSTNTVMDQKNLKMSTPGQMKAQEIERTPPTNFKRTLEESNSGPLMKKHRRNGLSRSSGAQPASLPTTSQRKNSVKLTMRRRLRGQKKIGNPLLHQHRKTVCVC

Tested on in the first test: not listed separately
Nature of the test: qHTS to identify inhibitors of the type 1 interferon - major histocompatibility complex class I in skeletal muscle: primary screen against the NCATS Pharmaceutical Collection (AID 1347407).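 Further: luminescence of HiBiT knocked into endogenous HLA-B as interferon-induced MHC class I level.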 On activity change, negative = inhibition: on the % scale 0 is the no-effect control and ±100 the full control effect. The following applies: human skeletal muscle cells, IFN-b-induced MHC-I HiBiT luminescence, 24 h; series mostly up to 45.9 µM; activity change, negative = inhibition: at the top concentration. A digest of the protocol:
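Immortalized human myoblasts (C25cl48) with HiBiT knocked into endogenous HLA-B*08:01 were stimulated with 4.0 ng/ml IFN-beta and treated with compounds ([…] top 46 uM) for 24 hrs at 37 C. HiBiT lytic luminescence read.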
Background: In qHTS, concentration-response curves come from the screen itself.
Consider `C#CCOC(C(=O)OCCN(C)C)(c1ccccc1)c1ccccc1`, for which the “activity change, negative = inhibition” value is -24.6%.
Same read-out and setting: next, `CC(C)=CC1C(C(=O)OCc2cccc(Oc3ccccc3)c2)C1(C)C` (configuration not stated): -1.49%.
Take `c1ccc2c(c1)Nc1ccccc1S2`: the Potency result was “inactive”.
On to `NP(N)(=O)NC(=O)c1ccc(F)cc1`, for which the “activity change, negative = inhibition” value was -2.58%.
With `CCN(CC)CCN1C(=O)CN=C(c2ccccc2F)c2cc(Cl)ccc21`, the “activity change, negative = inhibition” value was -3.07%.
`CC1OC(C)OC(C)O1` (configuration not stated): the “activity change, negative = inhibition” value was 1.25%.
`CCOC(=O)C1(c2ccccc2)CCN(CCC(C#N)(c2ccccc2)c2ccccc2)CC1`: the “activity change, negative = inhibition” value is -29.8%.
`CC1NCCOC1c1ccccc1` (configuration not stated): the “activity change, negative = inhibition” value is 4.66%.
As to `CO[C@]12CC[C@@]3(C[C@@H]1[C@](C)(O)C(C)(C)C)[C@@H]1Cc4ccc(O)c5c4[C@@]3(CCN1CC1CC1)[C@H]2O5`, the Potency was 48.1 µM (active).
Consider `Clc1ccc(CCC(Cn2ccnc2)Sc2c(Cl)cccc2Cl)cc1` (configuration not stated), for which the “activity change, negative = inhibition” value was -4%.
Consider `C[C@H]1O[C@@H](O[C@H]2[C@@H](O)C[C@H](O[C@H]3[C@@H](O)C[C@H](O[C@H]4CC[C@@]5(C)[C@H](CC[C@@H]6[C@@H]5CC[C@]5(C)[C@@H](C7=CC(=O)OC7)CC[C@]65O)C4)O[C@@H]3C)O[C@@H]2C)C[C@H](O)[C@@H]1O`, for which the Potency is 0.0264 µM (active).
`CN(C)[C@@H]1C(=O)C(C(N)=O)=C(O)[C@@]2(O)C(=O)C3=C(O)c4c(O)cccc4[C@@](C)(O)[C@H]3C[C@@H]12`: the “activity change, negative = inhibition” value was -23.3%.
On the same count and under the same terms, the same measure for `N[C@@H](Cc1ccc(Oc2cc(I)c(O)c(I)c2)c(I)c1)C(=O)O`: -1.61%; for `CC(C)(N)Cc1ccc(Cl)cc1`: -4.73%.
As for `Cc1ccc(-c2nc3ccc(C)cn3c2CC(=O)N(C)C)cc1`, the “activity change, negative = inhibition” value was 11.3%.
As for `COc1ccc2c(c1OC)CN1CCc3cc4c(cc3C1C2)OCO4` (configuration not stated), the “activity change, negative = inhibition” value is -10.2%.
As for `COc1ccc(C(=O)c2c(C)n(CCN3CCOCC3)c3ccccc23)cc1`, the “activity change, negative = inhibition” value is -3.16%.
On to `CCN(CC)CCOC(=O)C(O)(c1ccccc1)c1ccccc1`, for which the “activity change, negative = inhibition” value was 3.6%.
Consider `CC(C)CC(N(C)C)C1(c2ccc(Cl)cc2)CCC1` (configuration not stated), for which the “activity change, negative = inhibition” value is 9.93%.
For `OCCOc1ccccc1`, the “activity change, negative = inhibition” value is -2.93%.
Turning to `CCN(C(C)=O)c1cccc(-c2ccnc3c(C#N)cnn23)c1`, the “activity change, negative = inhibition” value is 1.75%.
Same read-out and setting: the same measure for `C=C1CC[C@@]2(O)[C@H]3Cc4ccc(O)c5c4[C@@]2(CCN3CC2CC2)[C@H]1O5`: 1.42%.
With `C=C1C[C@@H]2[C@H](CC[C@]3(C)C(=O)CC[C@@H]23)[C@@]2(C)C=CC(=O)C=C12`, the “activity change, negative = inhibition” value is -14%.
Turning to `O=[N+]([O-])c1cc([As](=O)(O)O)ccc1O`, the “activity change, negative = inhibition” value is -1.47%.
Take `CCC(C(N)=O)N1CCCC1=O` (configuration not stated): the “activity change, negative = inhibition” value was 0.937%.
As for `Oc1cc(Cl)ccc1Oc1ccc(Cl)cc1Cl`, the “activity change, negative = inhibition” value was -13.3%.
Take `O=C(NC(O)C(Cl)(Cl)Cl)NC(O)C(Cl)(Cl)Cl` (configuration not stated): the “activity change, negative = inhibition” value is 11.2%.
Take `CN1C(=S)CN=C(c2ccccc2)c2cc(Cl)ccc21`: the “activity change, negative = inhibition” value was 24.2%.
With `Clc1cccc(N2CCNCC2)c1`, the “activity change, negative = inhibition” value was -2.32%.
Same read-out and setting: the same measure for `CCCC(C)(COC(N)=O)COC(=O)NC(C)C` (configuration not stated): 16.7%; for `CCC(COC(=O)c1cc(OC)c(OC)c(OC)c1)(c1ccccc1)N(C)C` (configuration not stated): 1.42%; for `Oc1ccccc1-c1ccccc1`: -2.19%.
Regarding `O=C(O)c1ccc2[nH]cc(CCCCN3CC=C(c4ccccc4)CC3)c2c1`, the “activity change, negative = inhibition” value is 8.94%.
In the case of `CC[N+](CC)(CC)CC`, the “activity change, negative = inhibition” value was 7.71%.
Still for that read-out and setting: the same measure for `Cc1ccc2c(c1)C1CN(C)CCC1N2` (configuration not stated): -3.06% [at 19 µM]; for `CCCC1CCCCN1` (configuration not stated): -10.2%.
Take `CC[N+]1(C)CCCC(OC(=O)C(O)(c2ccccc2)c2ccccc2)C1` (configuration not stated): the “activity change, negative = inhibition” value was -19.5%.
`O=c1oc2ccccc2c(O)c1C(CC(O)c1ccc(-c2ccc(Br)cc2)cc1)c1ccccc1` (configuration not stated): the “activity change, negative = inhibition” value is -22.1%.
Consider `CCOP(=S)(OCC)Oc1cc(C)nc(C(C)C)n1`, for which the “activity change, negative = inhibition” value is -0.217%.

For another test, the target named is Protein phosphatase 1D (Homo sapiens) (UniProt O15297). Description: RapidFire Mass Spectrometry qHTS Assay for Modulators of WT P53-Induced Phosphatase 1 (WIP1) (AID 1347424).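 Further: amount of dephosphorylated VEPPL-S-QETFS peptide product formed by WIP1.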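 On activity change, negative = inhibition: plate controls were DMSO wells for no effect and GSK830371 inhibitor control at 10 µM for full effect.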 Conditions: WIP1 dephosphorylation of phosphopeptide, RapidFire MS; series mostly up to 63 µM; activity change, negative = inhibition: at the top concentration. The procedure, abridged:
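10 nM WIP1 preincubated with compounds 1 hr at room temperature in pH 7.5 Tris buffer with 30 mM MgCl2, 1 mM TCEP; 2 uM VEPPL-pS-QETFS phosphopeptide for 5 min, formic acid quench; dephosphorylated product quantified by RapidFire MS against labelled standard.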
As to `C#CCOC(C(=O)OCCN(C)C)(c1ccccc1)c1ccccc1`, the “activity change, negative = inhibition” value was 14%.
Turning to `CC(C)=CC1C(C(=O)OCc2cccc(Oc3ccccc3)c2)C1(C)C` (configuration not stated), the “activity change, negative = inhibition” value was 29.7%.
With `c1ccc2c(c1)Nc1ccccc1S2`, the Potency result is “inactive”.
Regarding `NP(N)(=O)NC(=O)c1ccc(F)cc1`, the “activity change, negative = inhibition” value is 1.17%.
The same measure, in the same setting: next, `CCN(CC)CCN1C(=O)CN=C(c2ccccc2F)c2cc(Cl)ccc21`: 21.6%; `CC1OC(C)OC(C)O1` (configuration not stated): 4.73%.
On to `CCOC(=O)C1(c2ccccc2)CCN(CCC(C#N)(c2ccccc2)c2ccccc2)CC1`, for which the “activity change, negative = inhibition” value was 37.4%.
For the molecule `CC1NCCOC1c1ccccc1` (configuration not stated), the “activity change, negative = inhibition” value was 6.79%.
For `CO[C@]12CC[C@@]3(C[C@@H]1[C@](C)(O)C(C)(C)C)[C@@H]1Cc4ccc(O)c5c4[C@@]3(CCN1CC1CC1)[C@H]2O5`, the “activity change, negative = inhibition” value is 43.2% [at 128 µM].
Regarding `Clc1ccc(CCC(Cn2ccnc2)Sc2c(Cl)cccc2Cl)cc1` (configuration not stated), the “activity change, negative = inhibition” value was 54.3%.
Still for that read-out and setting: next, `C[C@H]1O[C@@H](O[C@H]2[C@@H](O)C[C@H](O[C@H]3[C@@H](O)C[C@H](O[C@H]4CC[C@@]5(C)[C@H](CC[C@@H]6[C@@H]5CC[C@]5(C)[C@@H](C7=CC(=O)OC7)CC[C@]65O)C4)O[C@@H]3C)O[C@@H]2C)C[C@H](O)[C@@H]1O`: 14.9%.
As to `N[C@@H](Cc1ccc(Oc2cc(I)c(O)c(I)c2)c(I)c1)C(=O)O`, the Potency is 12.6 µM (active).
Turning to `CC(C)(N)Cc1ccc(Cl)cc1`, the “activity change, negative = inhibition” value is -12.9%.
In the case of `Cc1ccc(-c2nc3ccc(C)cn3c2CC(=O)N(C)C)cc1`, the “activity change, negative = inhibition” value is 3.87%.
For the molecule `COc1ccc2c(c1OC)CN1CCc3cc4c(cc3C1C2)OCO4` (configuration not stated), the “activity change, negative = inhibition” value is 9.93%.
In the case of `COc1ccc(C(=O)c2c(C)n(CCN3CCOCC3)c3ccccc23)cc1`, the “activity change, negative = inhibition” value was 53.6%.
Regarding `CCN(CC)CCOC(=O)C(O)(c1ccccc1)c1ccccc1`, the “activity change, negative = inhibition” value is -1.11%.
For `CC(C)CC(N(C)C)C1(c2ccc(Cl)cc2)CCC1` (configuration not stated), the “activity change, negative = inhibition” value is -4.8%.
Take `OCCOc1ccccc1`: the “activity change, negative = inhibition” value was 16.4%.
On to `CCN(C(C)=O)c1cccc(-c2ccnc3c(C#N)cnn23)c1`, for which the “activity change, negative = inhibition” value was -13.7%.
Take `C=C1CC[C@@]2(O)[C@H]3Cc4ccc(O)c5c4[C@@]2(CCN3CC2CC2)[C@H]1O5`: the “activity change, negative = inhibition” value is -3.78%.
With `C=C1C[C@@H]2[C@H](CC[C@]3(C)C(=O)CC[C@@H]23)[C@@]2(C)C=CC(=O)C=C12`, the “activity change, negative = inhibition” value is -0.2%.
As for `O=[N+]([O-])c1cc([As](=O)(O)O)ccc1O`, the “activity change, negative = inhibition” value was -4.6%.
On to `CCC(C(N)=O)N1CCCC1=O` (configuration not stated), for which the “activity change, negative = inhibition” value is -6.45%.
`Oc1cc(Cl)ccc1Oc1ccc(Cl)cc1Cl`: the “activity change, negative = inhibition” value was -0.533%.
In the case of `O=C(NC(O)C(Cl)(Cl)Cl)NC(O)C(Cl)(Cl)Cl` (configuration not stated), the “activity change, negative = inhibition” value was -8.2%.
For the molecule `CN1C(=S)CN=C(c2ccccc2)c2cc(Cl)ccc21`, the “activity change, negative = inhibition” value was -4.56%.
As for `Clc1cccc(N2CCNCC2)c1`, the “activity change, negative = inhibition” value was -4.79%.
On to `CCCC(C)(COC(N)=O)COC(=O)NC(C)C` (configuration not stated), for which the “activity change, negative = inhibition” value was -0.594%.
For the molecule `CCC(COC(=O)c1cc(OC)c(OC)c(OC)c1)(c1ccccc1)N(C)C` (configuration not stated), the “activity change, negative = inhibition” value was 67%.
On to `Oc1ccccc1-c1ccccc1`, for which the “activity change, negative = inhibition” value is -6.77%.
Regarding `O=C(O)c1ccc2[nH]cc(CCCCN3CC=C(c4ccccc4)CC3)c2c1`, the “activity change, negative = inhibition” value is -17.3%.
On to `CC[N+](CC)(CC)CC`, for which the “activity change, negative = inhibition” value is 7.44%.
In the case of `Cc1ccc2c(c1)C1CN(C)CCC1N2` (configuration not stated), the “activity change, negative = inhibition” value is -5.78% [at 26.6 µM].
In the case of `CCCC1CCCCN1` (configuration not stated), the “activity change, negative = inhibition” value is 5.36%.
For `CC[N+]1(C)CCCC(OC(=O)C(O)(c2ccccc2)c2ccccc2)C1` (configuration not stated), the “activity change, negative = inhibition” value was 2.73%.
For the molecule `O=c1oc2ccccc2c(O)c1C(CC(O)c1ccc(-c2ccc(Br)cc2)cc1)c1ccccc1` (configuration not stated), the Potency was 8.91 µM (active).
`CCOP(=S)(OCC)Oc1cc(C)nc(C(C)C)n1`: the “activity change, negative = inhibition” value is 7.54%.
